UBC13 inh: inhibitors of human UBC13 polyubiquitin chain formation. P61088. TR-FRET. inhibition, % at 20 µM. actives 0.47% (n = 330,000). AID 485273; in the data active = inhibition above about 45%, passing the limit was not always enough
MEKK3 PB1 HTS: raises or lowers MEK5 binding to the human MEKK3 PB1 domain; Q99759; bead-based flow cytometry, Alexa488-MEK5 binding to MEKK3; actives lie on both sides; 0 = blocked by unlabeled MEK5, 100 = vehicle; binding response (% of control), % at 10 µM; actives 1.4% (n = 290,000);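 active = binding response more than 3 SD above or below the average of its plate-row segment, actives on both sides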;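 note: Alexa488 bead fluorescence after subtracting the streptavidin-only scavenger bead signal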
Target sequence (Q99759 whole entry, looked up, the tested form may be a part): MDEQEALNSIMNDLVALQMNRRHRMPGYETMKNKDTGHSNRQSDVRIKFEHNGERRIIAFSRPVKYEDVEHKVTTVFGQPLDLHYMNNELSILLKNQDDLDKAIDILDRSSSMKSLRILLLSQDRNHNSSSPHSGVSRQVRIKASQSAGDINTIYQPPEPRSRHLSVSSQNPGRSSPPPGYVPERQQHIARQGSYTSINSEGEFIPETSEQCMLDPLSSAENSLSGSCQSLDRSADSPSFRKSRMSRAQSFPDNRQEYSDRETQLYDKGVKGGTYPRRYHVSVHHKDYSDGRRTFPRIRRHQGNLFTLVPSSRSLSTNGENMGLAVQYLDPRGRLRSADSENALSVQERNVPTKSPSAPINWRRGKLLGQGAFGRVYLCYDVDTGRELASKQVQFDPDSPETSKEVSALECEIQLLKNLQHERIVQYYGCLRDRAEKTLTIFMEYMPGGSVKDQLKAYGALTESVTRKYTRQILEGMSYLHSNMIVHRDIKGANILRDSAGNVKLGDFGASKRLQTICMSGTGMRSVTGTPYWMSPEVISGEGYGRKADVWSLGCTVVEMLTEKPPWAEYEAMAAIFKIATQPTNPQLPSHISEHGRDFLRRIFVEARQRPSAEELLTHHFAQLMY
MEKK2 mut-MEK5: signal of MEK5 binding to mutant human MEKK2 PB1 domain | bead flow cytometry, Alexa488-MEK5 binding to MEKK2 mutant | percent response, % at 10 µM | actives 0.35% (n = 290,000); in the data active = percent response above about 24%, passing the limit was not always enough
MEKK2 WT-MEK5: raises or lowers MEK5 binding to wildtype human MEKK2 PB1 domain. Q9Y2U5. bead flow cytometry, Alexa488-MEK5 binding to MEKK2 WT; actives lie on both sides. binding response (% of control), % at 10 µM. actives 1.1% (n = 290,000). AID 1531; in the data active = binding response below about 67% or above about 130%
MEKK2wt confirm: raises or lowers MEK5 binding to wildtype human MEKK2, retest; shares compounds with MEKK3 PB1 HTS; bead flow cytometry, Alexa488-MEK5 binding to MEKK2 WT; actives lie on both sides; binding response (% of control), % at 10 µM; actives 2.4% (n = 5,900); AID 1892; in the data active = binding response below about 16% or above about 210%; inactive = in between
MEKK2mut-MEK5: signal of MEK5 binding to mutant human MEKK2, retest; percent response, % at 10 µM; shares compounds with MEKK3 PB1 HTS; bead flow cytometry, Alexa488-MEK5 binding to MEKK2 mutant; actives 2% (n = 5,900); in the data active = percent response mostly above about 71%, no sharp cut-off; inactive = mostly below about 38%;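 note: higher means compound restores mutant binding toward wildtype level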
MEKK3-MEK5 inh: confirmation of inhibitors of MEK5 binding to human MEKK3. shares compounds with MEKK3 PB1 HTS. bead flow cytometry, Alexa488-MEK5 binding to MEKK3; stronger effect = lower value. binding response (% of control), % at 10 µM. actives 1.8% (n = 5,900);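 active = binding response below 72% of control, or above a set upper limit, though filed actives all read lower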;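 note: 100% = DMSO only wells and 0% = binding blocked by excess unlabeled MEK5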
Starred values were filed as active, the others as inactive; . = not tested or not shown; [ ] = another dose, or the depositor's remark. The list is not random: actives were taken first. Their share in the collection is about 2.3%.

SMILES | UBC13 inh | MEKK3 PB1 HTS | MEKK2 mut-MEK5 | MEKK2 WT-MEK5 | MEKK2wt confirm | MEKK2mut-MEK5 | MEKK3-MEK5 inh
Cc1ccc(C2=NN(S(C)(=O)=O)C(c3ccc4c(c3)OCO4)C2)cc1 (configuration not stated) | -4 | 10*[inhibitor] | 25 | . | 98 | -6 | 96
CCOc1cc(CNCCCN2CCOCC2)cc(Br)c1OCC(=O)Nc1cccc(C(F)(F)F)c1 | 35 | 103 | 31* | 162* | 175 | 46 | 110
O=C(NCCc1cccc(Cl)c1)c1cccc(-n2cnnn2)c1 | 8 | . | . | . | . | . | .
CCCCN1C(=S)NC[C@@H]1c1ccccc1 | 2 | 105 | 3 | 101 | . | . | .
Cc1ccc(N2C(=O)C3C(C2=O)C2C=CC3C23CC3)c([N+](=O)[O-])c1 (configuration not stated) | 0 | 107 | -2 | 104 | . | . | .
N#Cc1cc(S(=O)(=O)c2ccccc2)c(N)[nH]c1=O | 9 | 112 | 3 | 112 | . | . | .
COc1ccc(CCN2C(=O)C(Oc3ccccc3)C2c2ccc3c(c2)OCO3)cc1 (configuration not stated) | 10 | 150* | 1 | 108 | 107 | -3 | 102
COC(=O)c1cc(C(C)=O)c(C)[nH]c1=O | 7 | 128* | 1 | 112 | 96 | -3 | 98
COc1cc(CC(=O)OCC(=O)Nc2cc([N+](=O)[O-])ccc2Cl)cc(OC)c1OC | 4 | 97 | 9 | 58*[inhibitor] | 90 | -6 | 97
O=C(Nc1cc(S(=O)(=O)N2CCCCC2)ccc1N1CCCCC1)c1ccncc1 | 24 | 103 | 2 | 105 | . | . | .
Cc1[nH]c2ccccc2c1/C=N/n1cnnc1 | 3 | 98 | -1 | 98 | . | . | .
CN(CC(=O)Nc1ccc(F)c(F)c1F)C(=O)C1CCC1 | -2 | . | . | . | . | . | .
O=C(CCc1nc(-c2ccccc2F)no1)NC1CCN(Cc2ccccc2)CC1 | 22 | 106 | 24* | 121 | 108 | 0 | 97
Cc1nn(C(C)C(=O)NCCc2ccccc2)c(=O)c2cc3occc3n12 (configuration not stated) | -2 | 99 | 0 | 103 | . | . | .
CCCn1c(=NC(=O)c2ccco2)c(C(=O)OCC)cc2c(=O)n3ccccc3nc21 | -3 | 2.0*[inhibitor] | -26 | -2.0*[inhibitor] | 93 | -14 | 93
COC(=O)C1=C(C(=O)OC)[C@@H]2N(C)c3ccc(OC)cc3[C@@]23C[C@@H](C(=O)OC)N=C3N1 | 6 | 116 | 3 | 132 | . | . | .
Cc1ccc(NC(=O)C(NC2CCCC2)c2ccccc2)cc1Cl (configuration not stated) | 18 | 105 | 37 | 142* | 115 | 9 | 102
Cc1cc(NC(=O)c2cc(-c3ccncc3)nc3ccccc23)ccc1Br | -11 | . | . | . | . | . | .
COc1ccc(-n2c(=S)[nH]c3cc(C(=O)Nc4cccc(C)c4)ccc3c2=O)cc1 | -16 | 155* | -1 | 105 | 101 | 4 | 103
Cc1ccc(C(=O)NCC(=O)NCCc2ccc(S(N)(=O)=O)cc2)s1 | 3 | 34*[inhibitor] | -31 | 38*[inhibitor] | 100 | 5 | 101
CC(CN1CCOCC1)C(=O)O (configuration not stated) | -1 | 126* | 11 | 127 | 97 | -2 | 101
CCN1C(=O)CC(N2CCOCC2)C1=O (configuration not stated) | -8 | 107 | 5 | 109 | . | . | .
CC1(C)CC(NS(=O)(=O)c2ccc3ccccc3c2)CC(C)(C)N1 | 8 | 100 | 2 | 103 | . | . | .
CCOC(=O)c1c(C)n(-c2ccc(C)cc2)c2ccc(OCC(O)CN3CCN(C)CC3)cc12 (configuration not stated) | . | 104 | 104* | 289* | 214* | 71* | 112
COc1ccc(Cl)cc1NC(=S)NCCCN1CCCC1=O | -7 | 46*[inhibitor] | -14 | 63 | 99 | 2 | 98

Bioassay records deposited in PubChem by several laboratories.
